GPR151 activ – activators of human GPR151, primary screen, cell-based, PathHunter beta-arrestin, luminescence; G-protein coupled receptor 151 (Homo sapiens), Q8TDV0; actives 1% (n = 650,000); PathHunter beta-arrestin GPR151 cells; activation, % at 11.2 µM; AID 1508602, 2020; in the data active = activation above about 4.9%
Target sequence (Q8TDV0 whole entry, looked up): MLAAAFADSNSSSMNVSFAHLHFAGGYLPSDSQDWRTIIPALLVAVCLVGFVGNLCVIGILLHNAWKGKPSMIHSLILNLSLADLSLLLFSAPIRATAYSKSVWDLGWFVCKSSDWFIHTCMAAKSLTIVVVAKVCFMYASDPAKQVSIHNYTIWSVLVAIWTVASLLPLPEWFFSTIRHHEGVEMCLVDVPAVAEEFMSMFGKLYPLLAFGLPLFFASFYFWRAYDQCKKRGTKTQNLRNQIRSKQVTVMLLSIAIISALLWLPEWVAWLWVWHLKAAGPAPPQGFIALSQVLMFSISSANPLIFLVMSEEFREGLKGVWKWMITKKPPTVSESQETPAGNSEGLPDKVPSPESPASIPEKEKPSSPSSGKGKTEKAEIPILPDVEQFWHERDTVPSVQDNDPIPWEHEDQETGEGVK
TEAD-YAP block – TEAD-YAP interaction inhibition, primary screen, TEAD-YAP interaction inhibitor project, luminescence, HEK-TIYL cells | TEAD-Gal4/YAP UAS-luciferase luminescence | actives 1.4% (n = 640,000) | inhibition, % at 9.12 µM; in the data active = inhibition above about 32%
FBW7 activator – FBW7 E3 ligase activators, primary screen, biochemical, AlphaScreen, human. F-box/WD repeat-containing protein 7 (Homo sapiens), Q969H0. AlphaScreen FBW7–phospho-cyclin E peptide binding, activator screen. normalized activity (activation), % at 26.1 µM. actives 0.13% (n = 650,000). AID 1259310, 2017; in the data active = normalized activity above about 1.9%;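 also: purified mutant Fbw7 with reduced substrate affinity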
MITF inh – MITF inhibitors, primary screen, biochemical, AlphaScreen, human; AlphaScreen MITF homodimerization, bead proximity signal; inhibition, % at 2.6 µM; actives 0.91% (n = 650,000); in the data active = inhibition above about 50%
MITF inh conf – MITF inhibitors, retest of hits, confirmation, biochemical, AlphaScreen, triplicate; shares compounds with MITF inh; AlphaScreen MITF homodimerization, biotin/His-MITF beads; inhibition, % at 2.6 µM; actives 16% (n = 4,700); AID 1259372, 2018;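 active = inhibition above a cutoff derived from the DMSO control wells, cut at about 28% in these data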;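 also: inhibitors lower the bead chemiluminescence by keeping MITF from dimerizing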
AS interf ctr – AlphaScreen optical interference compounds, counter-screen for MITF inhibitor project, biochemical, triplicate; shares compounds with MITF inh; LysRS AlphaScreen counterscreen, signal interference; inhibition, % at 2.6 µM; actives 7.6% (n = 4,700); AID 1259376, 2018;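 active = inhibition above a cutoff derived from the DMSO control wells, cut at about 30% in these data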
Numbers stand for hits. Compounds with a hit are over-represented: about 3.5% of the library has one in this group of screens.

O=C(CCOc1ccccc1)OCC(=O)c1ccccc1F was read as GPR151 activ inactive, TEAD-YAP block inactive, FBW7 activator inactive and MITF inh inactive.
Screening Cc1ccc(-n2c(-c3ccncc3)n[nH]c2=S)cc1 returned GPR151 activ inactive, TEAD-YAP block inactive, FBW7 activator inactive and MITF inh inactive.
`CC(C)n1c(Nc2ccccn2)nc2c(NCCOc3ccccc3)ncnc21` gave GPR151 activ inactive, TEAD-YAP block inactive, FBW7 activator inactive and MITF inh inactive.
For CCOCCCNCC(=O)Nc1ccccc1N1CCOCC1 the results were GPR151 activ inactive, TEAD-YAP block inactive, FBW7 activator inactive, MITF inh 51.4, MITF inh conf inactive and AS interf ctr inactive.
For CCOc1ccc(-c2ccc(NC(=O)c3c(OC)cccc3OC)cc2)nn1 the results were GPR151 activ inactive, TEAD-YAP block inactive, FBW7 activator inactive, MITF inh 99, MITF inh conf inactive and AS interf ctr inactive.
`O=C(O)CNCc1nc2ccccc2[nH]1` gave GPR151 activ inactive, TEAD-YAP block inactive, FBW7 activator inactive, MITF inh 80.7, MITF inh conf 75.8 and AS interf ctr 100.3.
`CN1CCC(N(C)Cc2cccc(F)c2)CC1` gave GPR151 activ inactive, TEAD-YAP block inactive, FBW7 activator inactive, MITF inh 59, MITF inh conf inactive and AS interf ctr inactive.
For Oc1cccc(/C=N/Nc2ncnc3nc[nH]c23)c1 the results were GPR151 activ inactive, TEAD-YAP block inactive, FBW7 activator inactive and MITF inh inactive.
`Clc1cc2c(c3ncccc13)OCN(C1CCCC1)C2` gave GPR151 activ inactive, TEAD-YAP block 66, FBW7 activator inactive, MITF inh 97, MITF inh conf 99 and AS interf ctr 101.
Screening O=C(Nc1ccccc1)c1ccc(F)c(S(=O)(=O)N2CCOCC2)c1 returned GPR151 activ inactive, TEAD-YAP block inactive, FBW7 activator inactive and MITF inh inactive.
Screening COc1cc(CN2CCN(Cc3ccc(OC)cc3OC)CC2)cc(OC)c1 returned GPR151 activ inactive, TEAD-YAP block inactive, FBW7 activator inactive, MITF inh 70.5, MITF inh conf inactive and AS interf ctr inactive.
`Cc1cc(C)c2c(N)c(C(=O)Nc3ccccc3)sc2n1` gave GPR151 activ inactive, TEAD-YAP block inactive, FBW7 activator inactive and MITF inh inactive.
Screening O=C(Cc1ccccc1)Nc1ccc(N2CCOCC2)cc1N1CCOCC1 returned GPR151 activ inactive, TEAD-YAP block inactive, FBW7 activator inactive and MITF inh inactive.
`COc1cc2c(cc1OC)n(CC(=O)NC(C)c1ccccc1)n1c(C)cc(=O)nc21` (stereo unspecified) gave GPR151 activ inactive, TEAD-YAP block inactive, FBW7 activator inactive and MITF inh inactive.
`CN(C)CCNC(=O)c1c(O)c2ccccc2[nH]c1=O` gave GPR151 activ inactive, TEAD-YAP block inactive, FBW7 activator inactive and MITF inh inactive.
Fc1ccccc1CN1CCN(Cc2ccccc2C(F)(F)F)CC1 was read as GPR151 activ inactive, TEAD-YAP block inactive, FBW7 activator inactive, MITF inh 65, MITF inh conf inactive and AS interf ctr inactive.
CC1CCN(C2CCN(Cc3ccccc3F)CC2)CC1 was read as GPR151 activ inactive, TEAD-YAP block inactive, FBW7 activator inactive, MITF inh 63.5, MITF inh conf inactive and AS interf ctr inactive.
Screening CCCN1CCC(N2CCN(S(=O)(=O)c3ccccc3[N+](=O)[O-])CC2)CC1 returned GPR151 activ inactive, TEAD-YAP block inactive, FBW7 activator inactive, MITF inh 84, MITF inh conf inactive and AS interf ctr inactive.
COc1ccc2oc(=O)c(C(=O)NCCN3CCOCC3)cc2c1 was read as GPR151 activ inactive, TEAD-YAP block inactive, FBW7 activator inactive and MITF inh inactive.
`CN(CC1COCCO1)c1nncc(-c2ccc3ccccc3c2)n1` (stereo unspecified) gave GPR151 activ inactive, TEAD-YAP block inactive, FBW7 activator inactive and MITF inh inactive.
Screening Cc1ccc(O)c2ncccc12 returned GPR151 activ inactive, TEAD-YAP block inactive, FBW7 activator inactive and MITF inh inactive.
Screening O=C(NCc1ccco1)c1ccc(CS(=O)c2ccc(Br)cc2)o1 (stereo unspecified) returned GPR151 activ inactive, TEAD-YAP block inactive, FBW7 activator inactive, MITF inh 77, MITF inh conf inactive and AS interf ctr inactive.
CCC(CC)CN1CCc2nnc(CNC(=O)C3CCC(=O)N3)n2CC1 (stereo unspecified) was read as GPR151 activ inactive, TEAD-YAP block inactive, FBW7 activator inactive, MITF inh 78.5, MITF inh conf inactive and AS interf ctr inactive.
For CCc1nc2ccccc2c(NC(=O)CN2CCCC2)c1C the results were GPR151 activ inactive, TEAD-YAP block inactive, FBW7 activator inactive, MITF inh 64.8, MITF inh conf inactive and AS interf ctr inactive.
`O=C(NCC1CCCO1)C1CCN(Cc2c[nH]c3ccccc23)CC1` (stereo unspecified) gave GPR151 activ inactive, TEAD-YAP block inactive, FBW7 activator inactive, MITF inh 55, MITF inh conf inactive and AS interf ctr inactive.
Screening CSc1ccccc1NC(=O)Cc1cc(-c2cc3ccccc3o2)on1 returned GPR151 activ inactive, TEAD-YAP block inactive, FBW7 activator inactive and MITF inh inactive.
`C=CCn1c(COc2ccccc2C)n[nH]c1=S` gave GPR151 activ inactive, TEAD-YAP block inactive, FBW7 activator inactive and MITF inh inactive.
For Fc1cc(F)c(F)c(SCCc2ccncc2)c1F the results were GPR151 activ inactive, TEAD-YAP block inactive, FBW7 activator inactive, MITF inh 90.2, MITF inh conf inactive and AS interf ctr inactive.
For Cc1ccccc1NC(=O)c1ccccc1N(Cc1ccccc1)S(C)(=O)=O the results were GPR151 activ inactive, TEAD-YAP block inactive, FBW7 activator inactive, MITF inh 55, MITF inh conf inactive and AS interf ctr inactive.
O=C(O)CCN1C(=O)/C(=C/c2cccc(O)c2)SC1=S was read as GPR151 activ inactive, TEAD-YAP block inactive, FBW7 activator inactive and MITF inh inactive.
Screening CSc1ccc(CN(C)CCc2ccccn2)cc1 returned GPR151 activ inactive, TEAD-YAP block inactive, FBW7 activator inactive, MITF inh 68, MITF inh conf inactive and AS interf ctr inactive.

Screening results: PubChem BioAssay, The Scripps Research Institute Molecular Screening Center
